Results on 40 compounds are retold here after ChEMBL document CHEMBL3433997, “St. Jude Leishmania screening dataset” (2016).

The structures appear in SMILES notation.

The target in the experiment is Glucose transporter (Leishmania mexicana) (UniProt O61059). The experiment is described as follows: ST_JUDE_LEISH: Cytotoxicity at 2uM final concentration against transgenic Leishmania Mexicana promastigotes LmGT2 that are glucose transport deficient and complemented with the L. Mexicana glucose transporter 2. Activity is measured by DNA content using SYBR green in vitro. It counts as functional.
What is called inhibition is the drop in the measured response relative to a control, in per cent. For the compound `COc1ccc(NC(=O)/C=C/c2ccccc2Cl)cc1OCCN1CCC(N(C)C)CC1`, the inhibition was determined as 1.83%.

In the case of `CCN1CCC(N(Cc2ccc(-c3ccc(C(F)(F)F)cc3)cc2)C(=O)Cn2c(CCc3cccc(F)c3F)cc(=O)c3ccc(OCc4ccccc4)cc32)CC1`, the inhibition came out at 3.52%.

As to `COc1cc2c(cc1S(=O)(=O)c1ccc(NC(=O)c3cccc(C(F)(F)F)c3)cc1)CCN(C)CC2`, the inhibition is 1.88%.

Regarding `COc1cc(OC)cc(-c2nn(-c3ccc([N+](=O)[O-])cc3C#N)c(=S)n2CC2CCCO2)c1` (stereo not given), the inhibition was -7.78%.

In the case of `CCN(CC)CCN(CCN(CC)CC)c1ccc(-c2nc3cc(Cl)c(Cl)cc3[nH]2)cc1`, the inhibition worked out at 7.03%.

With `CCC(=O)N(c1ccccc1)C1CCN(CCCC(NC(=O)c2cc(C(F)(F)F)cc(C(F)(F)F)c2)c2ccc(Cl)c(Cl)c2)CC1` (stereo not given), the inhibition is 6.09%.

On to `Cc1cc(N2CCCCC2)nc2ccc(NC(=O)c3cncc(Br)c3)cc12`, for which the inhibition was 6.57%.

Consider `COc1cccc(OC2CCN(C(=O)c3ccc(-c4ccc(N5CCCC5=O)cc4C)cc3)CC2)c1`, for which the inhibition is 3.06%.

In the case of `Cc1nc(-c2cccc(Nc3ccnc4cc(-c5nccs5)ccc34)c2)no1`, the inhibition is 2.74%.

In the case of `O=C1COC2(CN1C1CCN(Cc3ccc(O)cc3Cl)C1)c1ccccc1-c1ccccc12` (stereo not given), the inhibition is 1.29%.

On to `Cc1ccc2nc(C)cc(N/N=C/c3ccc([N+](=O)[O-])cc3)c2c1`, for which the inhibition is 104%.

For the compound `c1ccc(-c2nnc(-c3ccccn3)nc2NC2CCCCC2)cc1`, the inhibition was determined as 71.2%.

For `COc1cc2c(cc1S(=O)(=O)c1ccc(COc3ccc(C(F)(F)F)cc3)cc1)CNCC2`, the inhibition was -1.92%.

On to `Cc1ccc(NC(=O)c2cc([N+](=O)[O-])ccc2NCc2cccnc2)cc1Cl`, for which the inhibition stood at 2.63%.

As for `CC(C)COc1ccc(Cl)cc1Cc1ccc(-c2nc3cc(CCN4CCCC4)ccc3[nH]2)o1`, the inhibition came out at 2.08%.

`O=C(NCCc1ccc(Cl)c(Cl)c1)c1ccc(CNC(=O)c2ccc(O)c(-c3ccc(Cl)c(Cl)c3)c2)cc1`: the inhibition worked out at 1.06%.

Regarding `CCOC(=O)CN(c1ccc(Br)cc1OCCOc1cc(Br)ccc1N(CC(=O)OCC)C(C)C(=O)OCC)C(C)C(=O)OCC` (stereo not given), the inhibition is 1.37%.

On to `O=C(Nc1nccs1)c1cn(-c2ccccc2)nc1-c1ccc(Cl)s1`, for which the inhibition is 3.16%.

With `CCc1ccc(NC(=O)c2ccc(CN3CCCN(Cc4cccc(C)c4)CC3)cc2)cc1`, the inhibition was 5.79%.

As for `O=C(Nc1ccc(OC2CCN(Cc3ccsc3)C2)c(Cl)c1)c1ccsc1` (stereo not given), the inhibition turned out to be 1.08%.

Consider `O=c1cc(NCCCNC(CNCCc2ccccc2)c2cc(Br)cc(Br)c2)[nH]c2ccccc12` (stereo not given), for which the inhibition was 2.67%.

Regarding `CCOC(=O)c1cc(=O)c2ccc(OCC#N)cc2o1`, the inhibition was 74.8%.

For the compound `Cc1ccccc1Cn1c(CN2CCC(C(=O)NC3CC3)CC2)cc2ccccc21`, the inhibition was determined as 5.38%.

As for `CCN(CCNC(=O)C1CCN(c2cc(-c3cccc(C)c3)ncn2)CC1)Cc1ccccc1`, the inhibition stood at 4.06%.

`CC(C)CCN1CCCN(Cc2ccc(C(=O)NCc3ccc(Cl)cc3)cc2)CC1`: the inhibition was -0.7%.

With `Cc1ccc(O)c(-c2cc(C(=O)Nc3ccc(S(=O)(=O)N4CCCCCC4)cc3)[nH]n2)c1`, the inhibition is -0.85%.

With `COc1ccccc1CNc1nc(Nc2ccccc2C)nc2ccccc12`, the inhibition stood at 14.4%.

For the compound `COc1cccc(Cn2ccc3c4c(N)nc(N)nc4ccc32)c1`, the inhibition worked out at 85.1%.

With `CN(C)Cc1ccc2cc(NC(=O)c3ccc(-c4ccc(Cl)cc4)cc3)ccc2c1`, the inhibition was 2.55%.

Regarding `Fc1cc(Cl)ccc1Nc1ccnc2cc(-c3ccc(CN4CCNCC4)o3)ccc12`, the inhibition came to 1.34%.

As to `O=C(NCCCCN1CCC(c2ccc3ccccc3c2O)CC1)c1ccc(NC(=O)c2ccc(Cl)cc2)cc1`, the inhibition came out at 0.92%.

Take `COc1ccc2nccc([C@@H](O)CN3CCC(NC(=O)/C=C/c4ccc5[nH]c(=O)ccc5c4)CC3)c2c1`: the inhibition was 2.05%.

In the case of `COc1ccccc1CC1CCCN(C2CCC(NC(=O)c3cc4ccccc4[nH]3)CC2)C1` (stereo not given), the inhibition was -0.6%.

For the compound `CC(C)NCc1cccc(-c2ccc(NC(=O)c3ccc(F)cc3)cc2)c1`, the inhibition was -0.76%.

On to `COc1ccc(Nc2nccc(N3CCC(NC(=O)Nc4cc(C)ccc4C)C3)n2)cc1` (stereo not given), for which the inhibition turned out to be 9.76%.

Consider `CO/C(=C\C=C\c1cc2cc(Cl)c(Cl)cc2[nH]1)C(=O)NCCCN1CCN(c2cccc(CCCO)c2)CC1`, for which the inhibition was 5.89%.

In the case of `CC[C@H](C)CNC(=O)c1cccc(-c2ccc(CN3CCC(N4CCCC4)CC3)cc2)n1`, the inhibition worked out at 1.28%.

On to `Fc1ccc(C2N=C(SCCSC3=NC(c4ccc(F)cc4)C(c4ccc(F)cc4)N3)NC2c2ccc(F)cc2)cc1` (stereo not given), for which the inhibition stood at 3.33%.

For `CCc1cc(Cc2cnc(N)nc2N)cc(CC)c1OC`, the inhibition is -1.28%.

With `O=C(Nc1cccc(CN2CCN(Cc3cccc(O)c3)CC2)c1)c1ccc(Cl)c(Cl)c1`, the inhibition is -1.62%.
